The text below walks through data of PubChem BioAssay (NCATS).

The structures appear in SMILES notation. Records with an inconclusive call do not appear. Calls of active or inactive are those of the source. Calls come from the whole dose curve; as a rule, active = well fitted curve in the direction sought with a large enough effect; inconclusive = small, poorly fitted or top-dose-only effect, or another doubt; inactive = no such curve, though single readings can be large; an effect the other way counts as inactive or inconclusive.
Potency is the fitted concentration of half-maximal effect.

The first experiment in a line: BET inhibitor-based combinations targeting novel dependencies in MECOM-rearranged (r) AML: UCSD-AML1 cell line (AID 2202235). Note: nearly all actives have a fitted effect of over 40% in size. The conditions noted are these: UCSD-AML1 AML cells viability, CellTiter-Glo, 48 h; series mostly up to 46 µM. Put shortly: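 First, 500 cells per well were seeded; next, drugs were pinned as 11-point doses; then plates sat 48 hr in the incubator; finally CellTiter-Glo was added and luminescence read, with AUC and Z-AUC computed.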
Turning to `C=CC(=O)Nc1cccc(Nc2nc(Nc3ccc(Oc4ccnc(C(=O)NC)c4)cc3)ncc2F)c1`, the Potency is 18.6 µM (active).

For the compound `Oc1ccc(Nc2nc(-c3ccc(Cl)cc3)cs2)cc1`, the Potency was 6.61 µM (active).

For the compound `Cc1ccc(CN2CCNCC2)cc1NC(=O)CNc1ccc(F)c(F)c1`, the Potency result is “inactive”.

Consider `Cn1cc(-c2ccncc2)c(-c2ccc(OCc3ccc4ccccc4n3)cc2)n1`, for which the Potency result was “inactive”.

The nature of another experiment: BET inhibitor-based combinations targeting novel dependencies in MECOM-rearranged (r) AML: AML-191 cell line (AID 2202236; note: nearly all actives have a fitted effect of over 35% in size). The conditions noted are these: AML-191 viability, CellTiter-Glo luminescence, 48 h; series mostly up to 46 µM. Put shortly:
(§1)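 Each compound was tested at eleven concentrations on cells seeded at 500/well. After two days' incubation, ATP-based luminescence reported viability; responses relative to DMSO and blank wells yielded AUC and cell-line-centred Z-AUC.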
Regarding `Cn1cc(-c2ccc3ncc(Cc4ccc5ncccc5c4)n3n2)cn1`, the Potency is 13.2 µM (active).

`C=CC(=O)Nc1cccc(Nc2nc(Nc3ccc(Oc4ccnc(C(=O)NC)c4)cc3)ncc2F)c1`: the Potency is 16.6 µM (active).

As to `Oc1ccc(Nc2nc(-c3ccc(Cl)cc3)cs2)cc1`, the Potency is 16.6 µM (active).

A short description of a further experiment: BET inhibitor-based combinations targeting novel dependencies in MECOM-rearranged (r) AML: AML-194 cell line (AID 2202237; note: nearly all actives have a fitted effect of over 40% in size). The conditions noted are these: AML-194 (MECOM-r AML) viability, CellTiter-Glo, 48 h; series mostly up to 46 µM. Put shortly:
as §1
Regarding `C=CC(=O)Nc1cccc(Nc2nc(Nc3ccc(Oc4ccnc(C(=O)NC)c4)cc3)ncc2F)c1`, the Potency is 18.6 µM (active).

As to `Oc1ccc(Nc2nc(-c3ccc(Cl)cc3)cs2)cc1`, the Potency result is “inactive”.

As for `Cc1ccc(CN2CCNCC2)cc1NC(=O)CNc1ccc(F)c(F)c1`, the Potency entry was “inactive”.
